# Source: PubChem BioAssay (NCI)
# Several values for one entry are separate records, joined by “and”; a condition that tells them apart may be missing. Equal entries are not always repeated. About 83,000 compounds went through this panel and 20% of them were active in at least one assay; those are over-represented in the sample as a whole.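 A percent growth of 40 corresponds to 60% growth inhibition; 0 means no net growth; -100 means all cells died. Active threshold: below 10.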 Activity calls are given as the source filed them.
# Tested on: MDA-MB-468 breast
# Assay: NCI-60 one-dose screen, 48 h (100 = growth as untreated, 0 = no growth, -100 = all killed)
# Conditions: 10 µM unless noted
row,Structure (SMILES),growth
1,COC(=O)[C@H](C[C@H](Cc1ccccc1)NC(=O)c1csc([C@@H](C[C@H](C(C)C)N(C)C(=O)[C@@H](NC(=O)[C@H]2CCCCN2C)C(C)C)OC(C)=O)n1)NC(=O)OCc1ccccc1,0.51% [8.5 µM] (active)
2,O=C(O)C(O)C(O)C1[O][Sb]([c]2ccc([N+](=O)[O-])cc2)[O]C1CO (centres undefined),98.2% (inactive)
3,CCOC(=O)CCN(C)C1=Nc2ccc(Cl)cc2C(c2ccccc2)=[N+]([O-])C1,93.7% (inactive)
4,O=C(CBr)Nc1ccccc1,108% (inactive)
5,Cc1ccc(S(=O)(=O)F)cc1C(=O)O,92.5% (inactive)
6,O=C1C2CCC1C(N1CCCC1)CC2 (centres undefined),105% (inactive)
7,CC[C@H](C)[C@H](NC(=O)C12CC(NC)(C1)C2)C(=O)N(C)[C@H](C[C@@H](OC(C)=O)c1nc(C(=O)N[C@@H](Cc2ccccc2)C[C@H](C)C(=O)OC)cs1)C(C)C,-8.32% (active)
8,Nc1cccc(CC(=O)Nc2ccc(S(=O)(=O)F)cc2)c1,90.2% (inactive)
9,Cc1ccc2c(C(C[N+](=O)[O-])c3cccs3)c(-c3ccccc3)[nH]c2c1 (centres undefined),-5.47% (active)
10,C=C[Se]CC(=O)/C=C/c1ccccc1,85.6% (inactive)
11,O=C(CCCN1CCC2(CC1)C(=O)NCN2c1ccccc1)c1ccc(F)cc1,103% (inactive) and 32.6% (inactive)
12,COc1c(O)c2c3c(c1OC)-c1ccccc1CC3N(C)CC2 (centres undefined),120% (inactive)
13,CCOC(=O)[C@@H](C)C[C@H](Cc1ccccc1)NC(=O)c1csc([C@@H](C[C@H](C(C)C)N(C)C(=O)[C@@H](NC(=O)[C@H]2CCCCN2C)C(C)(C)C)OC(C)=O)n1,10.7% (inactive)
14,CC1(C)N=C(N)N=C(N)N1c1ccc(CCCCc2ccc(Cl)cc2S(=O)(=O)F)c(Cl)c1,-22.1% (active)
15,COC(=O)[C@H](Cc1ccccc1)NC(=O)c1csc([C@@H](C[C@H](C(C)C)N(C)C(=O)[C@@H](NC(=O)[C@H]2CCCCN2C)C2CC2)OC(C)=O)n1,-3.15% (active)
16,CC[C@H](C)[C@H](NC(=O)CN(C)C)C(=O)N(C)[C@H](C[C@@H](OC(C)=O)c1nc(C(=O)NC23C4C5C2C2C3C4C52C(=O)OC)cs1)C(C)C (some centres undefined),-18.6% (active)
17,C[C@]12C[C@@H](CO)[C@H](O)C[C@@H]1CC[C@@H]1[C@@H]2CC[C@]2(C)[C@@H](O)CC[C@@H]12,106% (inactive)
18,O=C(Cc1ccccc1)NC(O)C(Cl)(Cl)Cl (centres undefined),104% (inactive)
19,Cc1cc(N(CCCl)CCCl)ccc1/C=N\NC(=O)c1cccnc1,-30.4% (active) and -38.6% (active)
20,C[C@]12CCc3sc(-c4ccc(Cl)cc4)nc3C1=CC[C@@H]1[C@@H]2CC[C@]2(C)C(=O)CC[C@@H]12,55.5% (inactive)

row,Structure (SMILES),growth
1,Fc1c[c-]c(-c2ccccn2)c(F)c1.[CH3-].[Pt+2].c1ccc([PH+](c2ccccc2)c2ccccn2)cc1,-21.7% (active)
2,O=NNc1ccccn1,78.5% (inactive)
3,C1CCC([PH+](C2CCCCC2)C2CCCCC2[PH+](C2CCCCC2)C2CCCCC2)CC1.[Au].[CH-]1CCCCC1CC1CCCC[N-]1 (centres undefined),-61.8% (active)
4,CC1(C)N=C(N)N=C(N)N1c1ccc(CNC(=O)Nc2ccc(S(=O)(=O)F)c(Cl)c2)c(Cl)c1,30.2% (inactive)
5,Cc1cc([N+](=O)[O-])c(Cl)cc1NS(=O)(=O)c1ccccc1,59.4% (inactive)
6,CN(C)P1(N(C)C)=NP(N(C)C)(N(C)C)=NP(N(C)C)(N(C)C)=N1,106% (inactive)
7,Cc1ccccc1O,103% (inactive)
8,O=c1c2ccccc2nc(-c2ccccc2Cl)n1-c1nnc(C(F)(F)F)s1,19.7% (inactive)
9,CCCCCCCCCCCCCC[P+](CCCCCC)(CCCCCC)CCCCCC,-88.3% (active)
10,COc1ccc(-c2ccc(OC)c(OC)c2OC)cc1,-20.7% (active)
11,CC(=O)C1C(=O)N(C)C(=O)N(C)C1=O,104% (inactive)
12,CC(=O)O[C@@H]1[C@@H]2O[C@H]2[C@@](C)(O)C(=O)[C@@H](C)C/C=C/[C@H]2[C@@H]3O[C@]3(C)[C@@H](C)C3[C@H](Cc4ccccc4)NC(=O)[C@@]312 (some centres undefined),56.8% (inactive)
13,C(=NC1CCCCC1)=NC1CCCCC1,103% (inactive) and -21.2% (active)
14,CCCCC1(CCC)C(=O)NC(=S)NC1=O,98.7% (inactive)
15,O=C(CCl)NCNC(=O)CCl,96.8% (inactive)
16,CNC(=O)Oc1cccc(N(C)C)c1,92.7% (inactive)
17,COC1CC2C=C(C)/C=C/C=C/C(=O)NC(c3ccccc3)C/C=C/CCC(O)CC(=O)C2=C1O (centres undefined),-50.7% (active)
18,CC(=O)/C=C/c1ccc2c(c1)OCO2,96.6% (inactive)
19,COc1cccc2c1c(C(=O)C(=O)Nc1ccn[nH]1)cn2Cc1ccc(F)cc1,43.3% (inactive)
